{
  "source": "the supplement of paper PMC7156485",
  "note": "Values without a mark were called inactive.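 Further: TDF is a line of transformed human dermal fibroblasts of mesenchymal origin.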",
  "data": [
    {"test_system": "TDF", "test": "H1.0 immunofluorescence intensity relative to DMSO (% of DMSO); higher = stronger H1.0 induction, active = 120 or more", "details": "concentration: 10 µM; 24 h", "outline": "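H1.0 nuclear intensity or cell number is stated as percent of the plate control, based on the median of replicates, and HCC1569 values were smoothed for positional effects. These came from HCC1569 and TDF cells treated with compounds at 10 µM for 24 h at 37 °C in triplicate, then fixed in 3.7% formaldehyde and stained with a rabbit anti-H1.0 antibody, an AlexaFluor 647 secondary and DAPI.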", "values": [
      {"smiles": "Br.CN1CCc2c(cc(O)c(O)c2Cl)C(c2cccc(Cl)c2)C1", "note": "(stereo not given)", "H1.0 immunofluorescence intensity": 91.9},
      {"smiles": "COc1cc(OC)cc(C(CNc2ncnc3c2ncn3C2OC(CO)C(O)C2O)c2ccccc2C)c1", "note": "(stereo not given)", "H1.0 immunofluorescence intensity": 94.5},
      {"smiles": "NS(=O)(=O)c1ccc(-n2nc(C(F)(F)F)cc2-c2ccc(Cl)cc2)cc1", "H1.0 immunofluorescence intensity": 90.5},
      {"smiles": "COC1C(OC(=O)c2ccc(C)[nH]2)C(O)C(Oc2ccc3c(O)c(NC(=O)c4c[nH]c(C(=O)Nc5c(O)c6ccc(OC7OC(C)(C)C(OC)C(OC(=O)c8ccc(C)[nH]8)C7O)c(C)c6oc5=O)c4C)c(=O)oc3c2C)OC1(C)C", "note": "(stereo not given) [Coumermycin A1]", "H1.0 immunofluorescence intensity": 93.5},
      {"smiles": "COc1cc2c(c(OC)c1OC)-c1c(cc(OC)c(OC)c1OC)CC(C)C(C)C2", "note": "(stereo not drawn) [R(+)-Schisandrin A]", "H1.0 immunofluorescence intensity": 91.6},
      {"smiles": "Cc1c(CC(C)(C)C(=O)O)n(Cc2ccc(Cl)cc2)c2ccc(F)cc12", "H1.0 immunofluorescence intensity": 105},
      {"smiles": "O=C(CCc1ccc(O)cc1)c1c(O)cc(O)cc1OC1OC(CO)C(O)C(O)C1O", "note": "(stereo not given) [Phlorizine]", "H1.0 immunofluorescence intensity": 102},
      {"smiles": "NNCCc1ccccc1.O=S(=O)(O)O", "note": "[Phenelzine sulfate]", "H1.0 immunofluorescence intensity": 95.3},
      {"smiles": "O=C(O)Cc1ccc(O)c(O)c1", "note": "[3,4-Dihydroxyphenylacetic acid]", "H1.0 immunofluorescence intensity": 95.9},
      {"smiles": "CCC1OC(=O)C(C)C(OC2CC(C)(OC)C(O)C(C)O2)C(C)C(OC2OC(C)CC(N(C)C)C2O)C(C)(O)CC(C)CN(C)C(C)C(O)C1(C)O", "note": "(stereo not given) [Azithromycin]", "H1.0 immunofluorescence intensity": 91.2},
      {"smiles": "O=c1cc(-c2ccc(O)cc2)oc2cc(OC3OC(CO)C(O)C(O)C3O)c(C3OC(CO)C(O)C(O)C3O)c(O)c12", "note": "(stereo not given) [Saponarin]", "H1.0 immunofluorescence intensity": 108},
      {"smiles": "CCCCCC(=O)c1c(O)c(Cl)c(OC)c(Cl)c1O", "note": "[1-(3,5-dichloro-2,6-dihydroxy-4-methoxyphenyl)-1-hexanone]", "H1.0 immunofluorescence intensity": 101},
      {"smiles": "COc1c(N2CC3CCCNC3C2)c(F)cc2c(=O)c(C(=O)O)cn(C3CC3)c12.Cl", "note": "(stereo not given) [Moxifloxacin.HCl]", "H1.0 immunofluorescence intensity": 96.7},
      {"smiles": "Nc1ncnc2c1nc(Sc1ccc(Cl)cc1)n2C1OC2COP(=O)([O-])OC2C1O.[Na+]", "note": "(stereo not given) [8-(4-Chlorophenylthio)-cAMP sodium]", "H1.0 immunofluorescence intensity": 93.1},
      {"smiles": "CCCCC(C)(O)CC=CC1C(O)CC(=O)C1CCCCCCC(=O)OC", "note": "(stereo not given) [Misoprostol]", "H1.0 immunofluorescence intensity": 93.2},
      {"smiles": "CN1CCC(=C2c3ccccc3C=Cc3ccccc32)CC1.Cl", "note": "[Cyproheptadine hydrochloride]", "H1.0 immunofluorescence intensity": 111},
      {"smiles": "Cl.Clc1cccc(Cl)c1NC1=NCCN1", "note": "[Clonidine.HCl]", "H1.0 immunofluorescence intensity": 84.7},
      {"smiles": "CCCCNc1cc(C(=O)O)cc(S(N)(=O)=O)c1Oc1ccccc1", "note": "[Bumetanide]", "H1.0 immunofluorescence intensity": 96.4},
      {"smiles": "CCCCCCCCCCCCCC=CC(O)C(CO)N(C)C", "note": "(stereo not given) [N,N-Dimethylsphingosine]", "H1.0 immunofluorescence intensity": 101},
      {"smiles": "CCCCCCCC/C=C\\CCCCCCCC(N)=O", "note": "[(9Z)-9-octadecenamide]", "H1.0 immunofluorescence intensity": 102},
      {"smiles": "Cl.O=S(=O)(c1cccc2cnccc12)N1CCCNCC1", "H1.0 immunofluorescence intensity": 92.4},
      {"smiles": "C=C1NC(=O)C2=C(CCSC2)N1", "H1.0 immunofluorescence intensity": 95.5},
      {"smiles": "COc1ccc(-n2[nH]c3c(cnc4ccccc43)c2=O)cc1", "note": "[2-(4-methoxyphenyl)-1H-pyrazolo[4,3-c]quinolin-3(2H)-one]", "H1.0 immunofluorescence intensity": 98.5},
      {"smiles": "Cc1cc(Nc2cc(N3CCN(C)CC3)nc(Sc3ccc(NC(=O)C4CC4)cc3)n2)n[nH]1", "note": "[Tozasertib]", "H1.0 immunofluorescence intensity": 99.2},
      {"smiles": "COc1ccc(OC)c2c(=S)c3ccccc3[nH]c12", "H1.0 immunofluorescence intensity": 106},
      {"smiles": "NC(=S)NN=Cc1ncccc1N", "note": "[3-amino-2-pyridinecarbaldehyde thiosemicarbazone]", "H1.0 immunofluorescence intensity": 113},
      {"smiles": "CNC1C(OC2C(OC3C(O)C(O)C(N=C(N)N)C(O)C3N=C(N)N)OC(C)C2(O)C=O)OC(CO)C(O)C1O", "note": "(stereo not given) [Streptomycin]", "H1.0 immunofluorescence intensity": 96.7},
      {"smiles": "O=c1c(-c2ccc(O)cc2)coc2cc(O)cc(O)c12", "note": "[Genistein]", "H1.0 immunofluorescence intensity": 92.8},
      {"smiles": "COc1ccccc1N1CCN(CCN(C(=O)c2ccc(I)cc2)c2ccccn2)CC1.Cl", "note": "[p-MPPI hydrochloride]", "H1.0 immunofluorescence intensity": 96.6},
      {"smiles": "Cc1cc2cc3c(C)cc(=O)oc3c(C)c2o1", "note": "[4,5',8-Trimethylpsoralen]", "H1.0 immunofluorescence intensity": 97.2},
      {"smiles": "CCCNC(C)C(=O)Nc1ccccc1C.Cl", "note": "(stereo not given) [Prilocaine hydrochloride]", "H1.0 immunofluorescence intensity": 86.9},
      {"smiles": "COc1cc2ncnc(Nc3cccc(Cl)c3)c2cc1OC", "note": "[Tyrphostin AG 1478]", "H1.0 immunofluorescence intensity": 96.2},
      {"smiles": "CC1=CCC2(C)CCC(O)(C(C)C)C2C(OC(=O)c2ccc(O)cc2)C1", "note": "(stereo not given) [Ferutinin]", "H1.0 immunofluorescence intensity": 97.8},
      {"smiles": "CCCCCCCCCCCC=CC(C)(C)C=CCCCC(=O)O", "note": "[7,7-Dimethyl-(5Z,8Z)-eicosadienoic acid]", "H1.0 immunofluorescence intensity": 91.9},
      {"smiles": "CC(C)[N+]1(C)C2CCC1CC(OC(=O)C(CO)c1ccccc1)C2.[Br-]", "note": "(stereo not given) [Ipratropium.Br]", "H1.0 immunofluorescence intensity": 91.5},
      {"smiles": "C#C[C@@]1(OC(C)=O)CC[C@H]2[C@@H]3CCC4=CC(=O)CC[C@@H]4[C@H]3CC[C@@]21C", "note": "[(17beta)-17-ethynyl-3-oxoestr-4-en-17-yl acetate]", "H1.0 immunofluorescence intensity": 95.5},
      {"smiles": "Cl.Clc1cccc(Cl)c1NC1=NCCN1", "note": "[Clonidine hydrochloride]", "H1.0 immunofluorescence intensity": 94.1},
      {"smiles": "CN(C)CCC(c1ccc(Cl)cc1)c1ccccn1", "note": "(stereo not given) [Chlorpheniramine]", "H1.0 immunofluorescence intensity": 96.2},
      {"smiles": "Clc1ccccc1C(c1ccccc1)(c1ccccc1)n1ccnc1", "note": "[Clotrimazole]", "H1.0 immunofluorescence intensity": 104},
      {"smiles": "N[C@@H](CCCC(=O)O)C(=O)O", "note": "[L-2-aminoadipic acid]", "H1.0 immunofluorescence intensity": 99.8}
    ]}
  ]
}
